Test in all cases: NCI-60 one-dose screen, 48 h (100 = growth as untreated, 0 = no growth, -100 = all killed)
For one experiment, the system named is HCT-15 colon. The settings on record: 10 µM unless noted.
The test system of a further experiment is HT29 colon. The settings on record: 10 µM unless noted.
Another experiment relates to SNB-75 CNS. The settings on record: 10 µM unless noted.
For a further experiment, the system named is PC-3 prostate. The settings on record: 10 µM unless noted.
The subject of the next experiment is SK-MEL-5 melanoma. The conditions noted are these: 10 µM unless noted.
Another experiment deals with UACC-62 melanoma. The settings on record: 10 µM unless noted.
For the next experiment, the system named is LOX IMVI melanoma. The conditions noted are these: 10 µM.
Another experiment has as its system SK-MEL-28 melanoma. The settings on record: 10 µM unless noted.
A further experiment concerns SK-MEL-2 melanoma. The conditions noted are these: 10 µM unless noted.
Another experiment has as its system EKVX NSCLC. The settings on record: 10 µM unless noted.
The subject of the next experiment is SN12C renal. The conditions noted are these: 10 µM unless noted.
The test system of the next experiment is UO-31 renal. The conditions noted are these: 10 µM unless noted.
The test system of a further experiment is TK-10 renal. The settings on record: 10 µM unless noted.
Another experiment concerns ACHN renal. The settings on record: 10 µM unless noted.
Another experiment has as its system CAKI-1 renal. The conditions noted are these: 10 µM unless noted.
For a further experiment, the system named is A498 renal. The settings on record: 10 µM unless noted.
Another experiment has as its system CCRF-CEM leukemia. The settings on record: 10 µM unless noted.
The next experiment concerns MOLT-4 leukemia. The settings on record: 10 µM unless noted.
Another experiment deals with SNB-19 CNS. The settings on record: 10 µM unless noted.
For the next experiment, the system named is U251 CNS. The settings on record: 10 µM unless noted.

The record followed here is PubChem BioAssay (NCI).

Compounds without any hit were thinned out: in the full panel of roughly 83,000, 20% have a hit.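 Note: values are percent growth. 100 is the growth of untreated cells, values between 100 and 0 indicate rising inhibition; between -100 and 0 indicates cell death.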 A number with no mark means an inactive call. Active and inactive are the calls of the source. Rule for the calls: active = growth percent below 10; inactive = the rest. *1 amine or outer side, *2 acyl side, *3 side chain or, on linkers, in order; H or OH if unused. Where a SMILES comes first, the peptide text is derived from it. Bridges are numbered along the chain shown (N, C = ends). Roman numbers before positions name the chains, in order. [ ]: non-standard residue; d: D form. Actinocin(1to9) = Cc1c2oc3c(C)ccc(C(=O)[*:2])c3nc-2c(C(=O)[*:1])c(N)c1=O; NMeV = CN[CH](C(=O)O)C(C)C; Sar = CNCC(=O)O

With `CCC1C[N+]2=C(c3cc(OC)c(OC)cc3CC2)c2c1cc1n2CCc2cc(OC)c(OC)cc2-1` (stereo not given), the growth in the experiment with HCT-15 colon is 87.9%; in the experiment with HT29 colon it was 41%; with SNB-75 CNS, 24.5%; in the experiment on PC-3 prostate, 17.4%; in the experiment with SK-MEL-5 melanoma, -46.8% (active); in the experiment with UACC-62 melanoma, 18.7%. The growth in the experiment with LOX IMVI melanoma was 41.7%; in the experiment on SK-MEL-28 melanoma, 32.8%; in the experiment on SK-MEL-2 melanoma, -1.15% (active); in the experiment with EKVX NSCLC it was 57.9%; in the experiment with SN12C renal, 32.7%; with UO-31 renal, 90.3%. The growth in the experiment on TK-10 renal was 82.9%; in the experiment on ACHN renal, 96.9%; in the experiment on CAKI-1 renal, 87%; in the experiment with A498 renal, 75%; in the experiment with CCRF-CEM leukemia, 52.1%; in the experiment on MOLT-4 leukemia it was 41.5%.

On to `CC1=CC(=O)C=CC1(C)C(Cl)(Cl)Cl` (stereo not given), for which the growth was 97.3% in the experiment on HCT-15 colon; 83.1% in the experiment with HT29 colon; 92% with SNB-19 CNS; 83.1% in the experiment on U251 CNS; 92.9% in the experiment on PC-3 prostate; 103% with SK-MEL-5 melanoma. In addition, the growth was 95.7% in the experiment on UACC-62 melanoma; 102% with SK-MEL-28 melanoma; 87.5% in the experiment on SK-MEL-2 melanoma; 100% in the experiment on EKVX NSCLC; 88.8% in the experiment with SN12C renal; 92% with UO-31 renal. In addition, the growth was 80.2% in the experiment with TK-10 renal; 97.3% in the experiment on ACHN renal; 104% with CAKI-1 renal; 87.6% in the experiment with A498 renal; 94.9% with CCRF-CEM leukemia; 93.9% with MOLT-4 leukemia.

Consider `O=C(Nc1cccc(C(F)(F)F)c1)Oc1ccc(Cl)c2cccnc12`, for which the growth was 2.21% (active) in the experiment with HCT-15 colon; 74.3% with HT29 colon; 46.1% with SNB-19 CNS; 9% (active) with U251 CNS; -40.1% (active) in the experiment with PC-3 prostate; 34% with SK-MEL-5 melanoma. Also, the growth in the experiment with UACC-62 melanoma is 32.4%; in the experiment on LOX IMVI melanoma, 2.8% (active); with SK-MEL-28 melanoma it was 58.3%; with SK-MEL-2 melanoma, 9.44% (active); with EKVX NSCLC, -2.85% (active); in the experiment on SN12C renal, 33.1%. For the same molecule, the growth in the experiment with UO-31 renal is -17.3% (active); with ACHN renal it was -2.14% (active); in the experiment on A498 renal it was 78.5%; in the experiment on CCRF-CEM leukemia, -15.3% (active); in the experiment on MOLT-4 leukemia, -1.74% (active).

Regarding `O=C(Cc1nc2cc(Cl)c(Cl)cc2nc1CC(=O)c1ccccc1)c1ccccc1`, the growth in the experiment on HCT-15 colon was 69.6%; in the experiment on HT29 colon it was 65.3%; in the experiment with SNB-75 CNS, 70.4%; in the experiment with U251 CNS, 86.6%; in the experiment on PC-3 prostate it was 59.4%; with SK-MEL-5 melanoma, 90.3%. In addition, the growth with UACC-62 melanoma is 56.9%; in the experiment on LOX IMVI melanoma, 62.2%; in the experiment on SK-MEL-28 melanoma, 91.1%; with EKVX NSCLC, 51.4%; with SN12C renal, 75.4%; in the experiment on TK-10 renal it was 119%. In addition, the growth in the experiment on ACHN renal was 59.2%; with CAKI-1 renal it was 68.6%; with A498 renal, 125%; with CCRF-CEM leukemia, 27.1%; with MOLT-4 leukemia it was 28.9%.

As for `CCC(C)C1NC(=O)C(NC(=O)c2c3nc4c(C(=O)NC5C(=O)NC(C(C)CC)C(=O)N6CCCC6C(=O)N(C)CC(=O)N(C)C(C(C)C)C(=O)OC5C)ccc(C)c4oc-3c(C)c(=O)c2N)C(C)OC(=O)C(C(C)C)N(C)C(=O)CN(C)C(=O)C2CCCN2C1=O` (stereo not given) (I: TIP[Sar][NMeV] / II: TIP[Sar][NMeV]; ester I:1-I:C, II:1-II:C; linker I:N-II:N via Actinocin(1to9); configuration not given here), the growth with HCT-15 colon is 2.48% (active); in the experiment on HT29 colon it was 0.216% (active); with SNB-75 CNS, -87.2% (active); with U251 CNS, 1.81% (active); in the experiment with PC-3 prostate, -3.84% (active); in the experiment on UACC-62 melanoma, -67.8% (active). Further, the growth is 0.241% (active) in the experiment on LOX IMVI melanoma; 8.25% (active) in the experiment with EKVX NSCLC; 15.4% in the experiment on SN12C renal; -15.6% (active) in the experiment on UO-31 renal; 3.49% (active) in the experiment with TK-10 renal; -4.88% (active) in the experiment with ACHN renal. Besides, the growth with CAKI-1 renal was -13.1% (active); in the experiment with CCRF-CEM leukemia, -5.99% (active); in the experiment with MOLT-4 leukemia, -0.501% (active).

Consider `N#CC1c2ccccc2C=CN1C(=O)CCCl` (stereo not given), for which the growth is 84.9% in the experiment with HCT-15 colon; 78.3% in the experiment on HT29 colon; 75.9% in the experiment on SNB-75 CNS; 104% with PC-3 prostate; 101% in the experiment with SK-MEL-5 melanoma; 106% with UACC-62 melanoma. Besides, the growth in the experiment with LOX IMVI melanoma was 32.6%; in the experiment on SK-MEL-28 melanoma, 105%; with SK-MEL-2 melanoma, 94.1%; in the experiment on SN12C renal, 107%; with UO-31 renal, 60.6%; in the experiment with TK-10 renal, 14.9%. Moreover, the growth is -6.33% (active) with ACHN renal, 132% in the experiment on A498 renal, 8.12% (active) in the experiment with CCRF-CEM leukemia and 81.3% in the experiment on MOLT-4 leukemia.

For the molecule `Cc1ccc2cccc(OC(=O)Nc3cccc(C(F)(F)F)c3)c2n1`, the growth in the experiment on HCT-15 colon is 50.9%; with HT29 colon it was 56.2%; in the experiment with SNB-75 CNS it was 87.5%; in the experiment with SK-MEL-5 melanoma, 86.4%; in the experiment with UACC-62 melanoma, 60.8%; in the experiment on SK-MEL-28 melanoma, 84.6%. In addition, the growth in the experiment on SN12C renal was 61.5%; in the experiment on UO-31 renal, 35.8%; in the experiment with TK-10 renal it was 83%; with ACHN renal, 36.4%; in the experiment on CAKI-1 renal, 35.4%; in the experiment with A498 renal it was 66.3%. The growth in the experiment with MOLT-4 leukemia was 40.4%.

For the molecule `CCC(C)(O)Cc1ccc(Cl)cc1` (stereo not given), the growth in the experiment on HCT-15 colon is 103%; in the experiment on HT29 colon, 103%; with SNB-75 CNS, 88.2%; with U251 CNS it was 101%; in the experiment on PC-3 prostate, 94.5%; in the experiment with SK-MEL-5 melanoma, 91.6%. The growth in the experiment with UACC-62 melanoma is 101%; in the experiment with LOX IMVI melanoma it was 103%; in the experiment on SK-MEL-28 melanoma, 112%; in the experiment with EKVX NSCLC, 111%; in the experiment on SN12C renal, 103%; with UO-31 renal it was 94.2%. The growth in the experiment on ACHN renal is 111%; with CAKI-1 renal, 101%; with A498 renal, 89.5%; with CCRF-CEM leukemia, 105%; in the experiment on MOLT-4 leukemia, 98.4%.

For `O=Nc1ccc2ccccc2c1O`, the growth with HCT-15 colon was 66.5%; in the experiment with HT29 colon it was 46.8%; in the experiment with SNB-75 CNS, 120%; with U251 CNS, 55.9%; with PC-3 prostate it was 44.9%; in the experiment on SK-MEL-5 melanoma it was 47.6%. For the same molecule, the growth with UACC-62 melanoma was 27.1%; with LOX IMVI melanoma, 7.44% (active); in the experiment with SK-MEL-28 melanoma, 83.8%; in the experiment with EKVX NSCLC, 64.1%; with SN12C renal, 42.4%; in the experiment on UO-31 renal, 79.8%. The growth in the experiment with TK-10 renal is 9.55% (active); in the experiment on ACHN renal, 69.1%; in the experiment on CAKI-1 renal, 78.1%; in the experiment on A498 renal, 95.3%; with CCRF-CEM leukemia it was 64.5%; with MOLT-4 leukemia, 91.2%.

Consider `Nc1ccc(C(=O)/C=C/c2ccccc2)cc1`, for which the growth in the experiment on HCT-15 colon was 87%; in the experiment on HT29 colon it was 96.5%; in the experiment on U251 CNS, 91.8%; with PC-3 prostate, 74.1%; in the experiment with SK-MEL-5 melanoma, 102%; with UACC-62 melanoma it was 97%. The growth in the experiment with SK-MEL-28 melanoma was 113%; in the experiment on SK-MEL-2 melanoma, 91.6%; with SN12C renal it was 98.4%; in the experiment with UO-31 renal, 62.1%; with TK-10 renal it was 85.2%; in the experiment with ACHN renal, 105%. The growth in the experiment on CAKI-1 renal was 98.5%; in the experiment on A498 renal, 101%; in the experiment with CCRF-CEM leukemia, 58.7%; in the experiment with MOLT-4 leukemia, 75.4%.
